# Measurements: PubChem BioAssay (Tox21)
# Inconclusive results are not listed. Unmarked numbers belong to inactive results. Active and inactive are the calls of the source. Calls follow the shape of the full dose curve.
# Assay: qHTS assay to identify small molecule agonists or antagonists of the thyroid stimulating hormone receptor (TSHR) signaling pathway - wild type cell line counter screen (AID 1259384)
# Conditions: HEK293 wild type, cAMP HTRF counter-screen; series mostly up to 92.4 µM; cAMP activity change: at the top concentration
# Description: U.S. Tox21 Program National Center for Advancing Translational Sciences [NCATS] NIH Chemical Genomics Center [NCGC] U.S. Environmental Protection Agency [EPA] National Institutes of Environmental Health Sciences [NIEHS] National Toxicology Program [NTP] U.S. Food and Drug Administration [FDA] Tox21 Assay Overview: TSHR is the receptor for thyrotropin (thyroid stimulating hormone or TSH), a member of the glycoprotein hormone family. TSH is released by the anterior pituitary gland and is the main regulator of thyroid gland growth and development. Upon binding circulating thyrotropin, a G-protein signal cascade activates adenylyl cyclase and […] cAMP concentration is increased. cAMP is a key second messenger involved extensively in cellular signal transduction pathways associated with the majority of G-protein coupled receptors (GPCRs). The activation of these GPCRs by neurotransmitters, lipids, nucleotides, peptides and hormones results in the activation or the inhibition of plasma membrane-bound adenylate cyclase through heterotrimeric G-proteins. A cell-based TSHR-Hek293 assay can be used to identify TSHR agonists. To eliminate the false positive compounds identified from screening a cell-based TSHR-Hek293 cell line, cAMP assay in a wild type Hek293 cells was used as a counter screening.
# Tox21 Assay Protocol Summary: Hek293 cells (wild type) were dispensed at 800 cells/4 uL/well in 1536-well white plates using a Multidrop dispenser. After the assay plates were incubated at a 37 C/5% CO2 incubator for 18 hrs, 23 nL of compounds dissolved in DMSO, positive controls or DMSO only was transferred to the assay plate by a pin tool, followed by 1 ul medium containing Ro20-1724. After 30 min of incubation at room temperature, 2.5 ul/well of cAMP-d2 and 2.5 ul/well of anti-cAMP-cryptate were added respectively into the assay plates using a Flying Reagent Dispenser. The plates were incubated at room temperature for 1 hr. The fluorescence intensity in the plates was measured using an Envision plate reader. Each test compound was measured at 15 concentrations and in triplicates.
# % is scaled to controls: 0 for no effect and ±100 for the full control effect; potency is read from the fitted curve at half-maximal effect.
SMILES,Potency,cAMP activity change
Oc1ccc(C(O)CNCCCCCCNCC(O)c2ccc(O)c(O)c2)cc1O (stereo not given),6.19 µM (active),–
CN(c1nccc(=O)[nH]1)C1CCN(c2nc3ccccc3n2Cc2ccc(F)cc2)CC1,–,"3.08% [at 42.5 µM, active compounds read high]"
Cn1c(=O)c2c(ncn2CC(O)CO)n(C)c1=O (stereo not given),–,"-1.07% [at 42.5 µM, active compounds read high]"
CCCCCCCCCCCCCCCC(=O)OC/C=C(C)/C=C/C=C(C)/C=C/C1=C(C)CCCC1(C)C,–,-4.92%
COCCCCCCCCOCCC[Si](C)(O[Si](C)(C)C)O[Si](C)(C)C,–,-2.09%
CCC(=O)OC(C)(C)C1CC=C(C)CC1 (stereo not given),–,5.9%
N#CCCNCCC#N,–,6.64%
NCCCOCCOCCOCCCN,–,-0.99%
CCCCOCCOCCOCCOCCO,–,5.26%
Cc1ccc(C(=O)C(C)CN2CCCCC2)cc1 (stereo not given),–,"-3.28% [at 42.5 µM, active compounds read high]"
CC(=O)/C(C)=C/C1C(C)=CCCC1(C)C (stereo not given),–,5.79%
CC(Cc1cccc(C(F)(F)F)c1)NCCOC(=O)c1ccccc1 (stereo not given),–,"3.2% [at 42.5 µM, active compounds read high]"
CCCCOC(=O)/C=C\C(=O)OCCCC,–,3.82%
CN(C)CC/C=C1\c2ccccc2COc2ccccc21,–,"-1.43% [at 42.5 µM, active compounds read high]"
CC[C@H](C)[C@H](N)C(=O)O,–,"1.63% [at 42.5 µM, active compounds read high]"
C[C@H](CCC(=O)O)[C@H]1CC[C@H]2[C@@H]3[C@H](O)C[C@@H]4C[C@H](O)CC[C@]4(C)[C@H]3CC[C@]12C,–,-0.738%
CC[C@]12CCCN3CCc4c(n(c5ccccc45)C(=O)C1)[C@@H]32,–,"3.34% [at 42.5 µM, active compounds read high]"
CCCCCCCCC(CO)CCCCCC (stereo not given),–,-3.86%
CC1(C)CCC(C)(C)c2cc(NC(=O)c3ccc(C(=O)O)cc3)ccc21,–,"-5.55% [at 42.5 µM, active compounds read high]"
O=S1(=O)c2cccc3cccc(c23)N1CCCN1CCN(c2ccc(F)cc2)CC1,–,"1.78% [at 42.5 µM, active compounds read high]"

SMILES,Potency,cAMP activity change
CC(O)C1CCCCC1 (stereo not given),–,-1.62%
COc1ccc(OC)c(OC)c1,–,2.62%
CC(C)(C)c1cc(CO)cc(C(C)(C)C)c1O,–,-1.82%
O=C(C(=O)c1ccc(Br)cc1)c1ccc(Br)cc1,–,"5.87% [at 18.9 µM, active compounds read high]"
CN(C)C/C=C(/c1ccc(Br)cc1)c1cccnc1,–,"-2.14% [at 42.5 µM, active compounds read high]"
CC(=O)CC(=O)c1ccccc1,–,10%
O=C1Nc2cc(Cl)ccc2Oc2ccccc21,–,"-7.29% [at 42.5 µM, active compounds read high]"
CCCCCCCCCC=O,–,-1.48%
NC1CCN(c2nc3c(cc2F)c(=O)c(C(=O)O)cn3-c2ccc(F)cc2F)C1 (stereo not given),–,"-2.85% [at 42.5 µM, active compounds read high]"
CCOC(=O)CC(C)C,–,2.3%
CC(=O)c1ccc2c(c1)[C@H](NC(=O)c1ccc(F)cc1)[C@@H](O)C(C)(C)O2,–,5.32%
CCCCCc1ccc(N)cc1,–,-6.14%
CN1CCN(C2=Nc3cc(Cl)ccc3Nc3ccccc32)CC1,–,"-1.85% [at 42.5 µM, active compounds read high]"
C=C(C)C(=O)OC(C)C,–,0.598%
CCN1CCC[C@H]1CNC(=O)c1c(OC)ccc(Br)c1OC,–,"-2.66% [at 42.5 µM, active compounds read high]"
CCCCCCCCCC(=O)OCC,–,-2.58%
N[C@H]1C(O)O[C@H](CO)[C@H](O)[C@@H]1O (stereo not given in full),–,-6.21%
Nc1ccc(C(=O)Nc2ccccc2N)cc1,–,"1.93% [at 42.5 µM, active compounds read high]"
O=S1(=O)N=C(O)c2ccccc21,–,"-8.49% [at 42.5 µM, active compounds read high]"
CC(C)NCC(O)c1cc(O)cc(O)c1 (stereo not given),8.1 µM (active),–
